Bioassay records as filed in PubChem BioAssay.
Rows were chosen to be rich in hits. Some 2.9% of all compounds tested hit in one or more screens of this group.
Fam108B inh – mouse Fam108B serine hydrolase inhibitors, primary screen, counter-screen for RBBP9 inhibitor project, biochemical, fluorescence polarization | recombinant Fam108B, FP-Rh probe fluorescence polarization | inhibition, % at 9.51 µM | 300,000 tested, 0.33% active;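 active = inhibition above the screen mean inhibition plus 3 SD, computed separately per campaign, cut at about 18% in these data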;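 note: inhibitors lower polarization as less probe binds the enzyme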
pPAFAH FP inh – pPAFAH enzyme inhibitors, primary screen, biochemical, fluorescence polarization, human; Platelet-activating factor acetylhydrolase (Homo sapiens), Q13093; 330,000 tested, 1.5% active; inhibition, % at 3.39 µM; recombinant pPAFAH, FP-rhodamine probe fluorescence polarization;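 active = inhibition above the mean inhibition across the screen plus 3 SD, cut at about 25% in these data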;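 note: inhibitors block binding of the rhodamine activity-based probe so polarization drops; 0% = enzyme with DMSO and 100% = wells lacking pPAFAH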
Target sequence (Q13093 whole entry, looked up): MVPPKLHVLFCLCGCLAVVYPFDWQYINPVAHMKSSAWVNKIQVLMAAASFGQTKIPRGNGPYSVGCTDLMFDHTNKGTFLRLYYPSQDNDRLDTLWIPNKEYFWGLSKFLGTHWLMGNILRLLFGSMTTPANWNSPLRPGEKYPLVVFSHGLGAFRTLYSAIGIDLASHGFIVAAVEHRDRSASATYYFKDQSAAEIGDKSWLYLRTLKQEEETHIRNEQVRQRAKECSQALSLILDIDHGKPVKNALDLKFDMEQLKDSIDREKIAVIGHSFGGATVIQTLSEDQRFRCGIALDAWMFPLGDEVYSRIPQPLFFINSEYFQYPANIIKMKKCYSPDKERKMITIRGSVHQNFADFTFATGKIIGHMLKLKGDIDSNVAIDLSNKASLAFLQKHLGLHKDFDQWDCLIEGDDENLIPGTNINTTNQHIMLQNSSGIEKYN
PAFAH1B2 FP inh – PAFAH1B2 enzyme inhibitors, primary screen, biochemical, fluorescence polarization, human; Platelet-activating factor acetylhydrolase IB subunit alpha2 (Homo sapiens), P68402; recombinant PAFAH1B2, FP-rhodamine activity probe; inhibition, % at 3.39 µM; 340,000 tested, 1.2% active;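 active = inhibition above the mean of all tested compounds plus 3 SD, cut at about 24% in these data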;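 note: 0% = enzyme with DMSO and 100% = wells lacking PAFAH1B2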
PAFAH2 FP inh – PAFAH2 enzyme inhibitors, primary screen, biochemical, fluorescence polarization, human; inhibition, % at 3.39 µM; recombinant PAFAH2, FP-rhodamine activity probe; 340,000 tested, 0.99% active; Platelet-activating factor acetylhydrolase 2, cytoplasmic (Homo sapiens), Q99487;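 active = inhibition above the mean over all tested compounds plus 3 SD, cut at about 30% in these data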;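 note: inhibitors block probe labeling of enzyme so polarization drops; 0% = enzyme with DMSO and 100% = wells lacking PAFAH2 protein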
PME-1 primary – PME-1 inhibitors via competitive probe labeling, primary screen, biochemical, fluorescence polarization, FP-Rh probe, HTS. Protein phosphatase methylesterase 1 (Homo sapiens), Q9Y570. recombinant PME-1. inhibition, % at 5.9 µM. 320,000 tested, 0.53% active;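 active = inhibition above the campaign mean of all compounds plus 3 SD, cut at about 26% in these data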;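 note: competitive labeling of PME-1 active site by serine hydrolase directed probe; 0% = PME-1 with DMSO and 100% = wells lacking PME-1 enzyme; inhibitors block probe labeling so polarization falls and inhibition rises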
PAFAH1B3 inh – PAFAH1B3 enzyme inhibitors, primary screen, biochemical, fluorescence polarization, human. Platelet-activating factor acetylhydrolase IB subunit alpha1 (Homo sapiens), Q15102. recombinant PAFAH1B3, FP-rhodamine probe. inhibition, % at 3.39 µM. 340,000 tested, 0.28% active. AID 492972, 2010;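 active = inhibition above the screen-wide average of all tested compounds plus 3 SD, cut at about 25% in these data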;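 note: 0% = enzyme with DMSO only and 100% = wells lacking PAFAH1B3 protein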
PAFAH1B3 conf FP – PAFAH1B3 enzyme inhibitors, confirmation, biochemical, fluorescence polarization, human | shares compounds with PAFAH1B3 inh | recombinant PAFAH1B3, FP-Rh activity-based probe | inhibition, % at 3.39 µM | 390 tested, 30% active | AID 493032, 2011;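 active = average inhibition over triplicate runs above the hit cutoff set in the earlier primary screen, cut at about 25% in these data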;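 note: 0% = enzyme with DMSO and 100% = wells lacking PAFAH1B3 protein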
Active calls of the source: *; nt = no result shown.

SMILES	Fam108B inh	pPAFAH FP inh	PAFAH1B2 FP inh	PAFAH2 FP inh	PME-1 primary	PAFAH1B3 inh	PAFAH1B3 conf FP
CC(=O)N(C1=C(N2CCOCC2)C(=O)c2ccccc2C1=O)c1ccc(C(=O)O)cc1	0.7	-3.0	5.4	3.2	6.7	25.8*	15.6
COC(=O)c1c[nH]c2c1-c1cc(C(=O)OCc3ccccc3)n(S(=O)(=O)c3ccc(C)cc3)c1C(=O)C2=O	nt	nt	8.6	9.3	nt	38.2*	7.8
O=C(NC1=C(Nc2ccc(F)cc2)C(=O)c2ccccc2C1=O)c1ccc(Cl)cc1	10.6	5.2	12.6	5.2	2.7	26.1*	8.5
C=CC(=O)Nc1sc2c(c1C(N)=O)CCCC2	0.3	-2.9	-1.2	3.0	-0.6	31.6*	29.7*
O=c1c2cccc3c2c(nn1CN1CCOCC1)-c1ccccc1-3	-1.4	4.1	7.8	7.2	6.8	26.4*	36.2*
CCN(CC)c1ccc(NC(=O)CN2CCN(CC(=O)Nc3ccc(F)cc3)CC2)cc1	-5.5	6.1	1.3	5.2	-0.6	1.4	nt
O=C(O)c1ccc(NC2=C(N3CCOCC3)C(=O)c3ccccc3C2=O)cc1	1.9	-7.0	7.7	11.2	3.1	27.2*	12.9
COc1ccc(/C=N/NC(=O)CN(Cc2ccccc2)S(=O)(=O)c2ccc3c(c2)OCCO3)cc1	-15.1	16.2	-0.6	-4.6	-16.4	-2.6	nt
CC(=O)N(C)C1=C(N2CCOCC2)C(=O)c2ccccc2C1=O	-0.9	10.6	8.3	3.3	-0.1	30.6*	12.4
CCOC(=O)COc1c(OC)cc(Cl)cc1C1Nc2ccccc2C(=O)N1c1ccccc1 (stereo not given)	-4.9	4.7	2.2	0.8	-5.4	4.2	nt
Cc1cnc(C=NNC(N)=S)c2cccc(N)c12	nt	nt	9.3	17.8	nt	34.4*	51.4*
O=C(O)C1CCN(Cc2oc(CO)cc(=O)c2O)C1 (stereo not given)	nt	nt	-1.3	2.5	nt	1.1	nt
CCOc1ncccc1C(=O)OCC(=O)Nc1ccc(S(=O)(=O)N2CCOCC2)cc1	-0.8	3.9	1.4	3.3	6.8	8.2	nt
CCc1nc2ccc(C(=O)N3CCN(CC)CC3)cc2nc1CC	-0.3	-1.1	18.4	28.3	-7.1	27.7*	8.3
C=CC(=O)N=c1sc2ccccc2n1-c1ccccc1	-4.4	7.4	9.3	1.1	-12.8	55.4*	47.3*
COC(=O)c1scc(S(C)(=O)=O)c1-n1cccc1	-0.5	3.8	nt	nt	4.4	nt	nt
Cc1ccn2nc(C(=O)OCC(=O)N(CC(C)C)C3CCS(=O)(=O)C3)nc2n1 (stereo not given)	nt	-2.0	1.6	1.1	3.3	2.7	nt
COc1ccc(NC(=S)N2CCC(c3nc4ccccc4[nH]3)CC2)c(OC)c1	2.8	8.1	0.7	5.3	1.7	-0.9	nt
O=C(NCC1CCCO1)C(C(=O)c1ccccc1)n1ccccc1=O (stereo not given)	-2.9	0.5	4.9	2.5	-1.2	4.7	nt
O=C(CCc1nnc(C2CCCCC2)o1)N1CCC(Oc2cccnc2)CC1	2.6	-3.7	-1.0	-2.2	2.2	8.4	nt
O=[N+]([O-])c1cc(Br)c(Nc2ccccc2)c([N+](=O)[O-])c1	4.2	4.7	5.2	21.0	18.4	36.0*	29.1*
O=C(N/N=C/c1cc(Br)ccc1OC(=O)c1ccc(Br)cc1)c1ccncc1	-3.3	8.4	15.1	-18.8	0.7	25.7*	12.8
COc1cc2c(C#N)c(N3CCN(C)CC3)nc(N)c2c(N)n1	-0.1	6.0	2.1	-5.3	12.1	3.1	nt
COc1ccc(C(=O)c2nccc3cc(OC)c(OC)cc23)cc1OC	nt	4.8	10.2	11.6	21.5	56.5*	8.1
COc1ccc(NC(=O)CN(C)C(=O)c2cccc(S(=O)(=O)N3CC4(C)CC3CC(C)(C)C4)c2)cc1 (stereo not given)	-1.1	4.3	4.5	-3.3	-1.7	0.2	nt
SMILES	Fam108B inh	pPAFAH FP inh	PAFAH1B2 FP inh	PAFAH2 FP inh	PME-1 primary	PAFAH1B3 inh	PAFAH1B3 conf FP
CCCC(=O)Nc1ccc(C(N)=O)cc1	3.6	3.7	3.7	1.6	-4.2	4.5	nt
O=C(COC(=O)c1ccc([N+](=O)[O-])s1)c1ccc[nH]1	nt	16.6	7.0	14.5	nt	32.8*	26.2*
Cc1ccc(C2=NOC(=O)/C2=C\C=C\c2ccccc2)cc1	nt	nt	12.0	15.9	nt	36.2*	28.8*
CC(CC(=O)Nc1ccc(Cl)c([N+](=O)[O-])c1)c1ccccc1 (stereo not given)	-1.9	-0.7	6.0	-7.0	-6.2	-0.7	nt
CC(=O)N1N=C(c2ccncc2)OC12CCCCC2	2.1	0.2	-0.1	2.9	0.1	-1.6	nt
COc1cc(OC)c(NC2=CC(=O)C(=O)c3ccccc32)cc1Cl	16.5	11.7	10.3	11.9	10.0	41.9*	33.4*
